Assay results reported in PMC5700166.
Residue numbers refer to the chain shown, from its start.

Columns and labels:
Assay in all cases: protein-binding microarray (PBM); PBM: ~300 nM protein, 6 mM HEPES pH 7.8, 80 mM KCl, 0.5 mM EDTA, 0.5 mM EGTA, 6% glycerol, 35 ng/ul poly-dIdC, 1% milk, 1 h, room temperature; Ap Aiptasia and Nv Nematostella (sea anemones) / Co Capsaspora / Aq Amphimedon (sponge) / Dm Drosophila / Hu human; RHD is the Rel homology domain; high values mean tight binding
Conditions in all cases: dsDNA, one strand shown
[1] = molecular target: T1, GST-Ap-NF-kB RHD (Exaiptasia pallida (Aiptasia), UniProt A0A913YAJ5 2-422)
T1 sequence: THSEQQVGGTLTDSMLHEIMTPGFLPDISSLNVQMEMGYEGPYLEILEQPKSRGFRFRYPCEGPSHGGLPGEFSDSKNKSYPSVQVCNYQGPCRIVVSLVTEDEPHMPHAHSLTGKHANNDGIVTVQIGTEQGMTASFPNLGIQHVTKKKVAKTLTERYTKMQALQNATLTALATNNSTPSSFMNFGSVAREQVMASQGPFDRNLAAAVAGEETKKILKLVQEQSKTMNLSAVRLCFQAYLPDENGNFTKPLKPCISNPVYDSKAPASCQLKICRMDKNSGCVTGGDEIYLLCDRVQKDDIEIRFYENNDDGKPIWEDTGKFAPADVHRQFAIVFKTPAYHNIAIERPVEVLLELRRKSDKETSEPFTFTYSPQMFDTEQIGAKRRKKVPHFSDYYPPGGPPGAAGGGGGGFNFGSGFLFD

[2] = molecular target: T2, GST-Nv-NF-kB (Cys allele) (Nematostella vectensis, UniProt E5G601 2-411)
T2 sequence: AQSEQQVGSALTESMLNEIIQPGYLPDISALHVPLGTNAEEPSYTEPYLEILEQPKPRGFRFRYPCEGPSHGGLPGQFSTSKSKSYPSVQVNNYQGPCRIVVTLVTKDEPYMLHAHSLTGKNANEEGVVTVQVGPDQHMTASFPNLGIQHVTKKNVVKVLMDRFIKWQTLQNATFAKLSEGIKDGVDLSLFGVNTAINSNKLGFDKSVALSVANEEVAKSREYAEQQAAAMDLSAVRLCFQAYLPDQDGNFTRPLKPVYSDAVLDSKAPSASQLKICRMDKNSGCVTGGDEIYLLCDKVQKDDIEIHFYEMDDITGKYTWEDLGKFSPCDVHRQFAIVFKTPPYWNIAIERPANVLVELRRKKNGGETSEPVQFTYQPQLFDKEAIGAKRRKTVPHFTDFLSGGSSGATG

[3] = molecular target: T3, GST-Nv-NF-kB (Ser allele) (Nematostella vectensis, UniProt A7UNT2 2-411)
T3 sequence: T2 sequence with Q21R, C66S, S207N, E215Q, V217A, E225K, A268E, D399E

[4] = molecular target: T4, GST-Co-NF-kB (Capsaspora owczarzaki, UniProt F1ARL5 200-546)
T4 sequence: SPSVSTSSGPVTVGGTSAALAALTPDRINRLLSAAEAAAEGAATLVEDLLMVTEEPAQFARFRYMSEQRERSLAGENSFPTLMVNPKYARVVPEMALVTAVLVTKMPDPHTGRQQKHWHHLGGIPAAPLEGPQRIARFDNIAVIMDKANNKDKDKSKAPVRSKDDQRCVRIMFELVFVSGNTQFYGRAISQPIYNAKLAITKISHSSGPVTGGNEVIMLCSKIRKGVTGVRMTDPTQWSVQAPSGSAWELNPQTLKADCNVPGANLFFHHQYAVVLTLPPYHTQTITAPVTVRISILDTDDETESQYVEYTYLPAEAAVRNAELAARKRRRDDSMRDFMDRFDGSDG

[5] = molecular target: T5, GST-Dm-Relish (Drosophila melanogaster, UniProt Q94527 99-473)
T5 sequence: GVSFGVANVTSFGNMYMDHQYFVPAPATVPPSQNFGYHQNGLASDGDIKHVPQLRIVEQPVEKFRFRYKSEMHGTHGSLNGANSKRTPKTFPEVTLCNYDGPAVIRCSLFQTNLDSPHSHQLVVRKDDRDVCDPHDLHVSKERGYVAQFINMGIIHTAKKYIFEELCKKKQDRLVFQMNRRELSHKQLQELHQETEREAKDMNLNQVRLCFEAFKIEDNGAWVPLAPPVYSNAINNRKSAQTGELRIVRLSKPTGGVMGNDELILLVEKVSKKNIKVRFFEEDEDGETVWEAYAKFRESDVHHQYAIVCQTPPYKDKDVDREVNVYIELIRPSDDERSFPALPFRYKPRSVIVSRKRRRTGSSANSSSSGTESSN

[6] = molecular target: T6, GST-Aq-NF-kB (Amphimedon queenslandica, UniProt A9Y5G7 2-389)
T6 sequence: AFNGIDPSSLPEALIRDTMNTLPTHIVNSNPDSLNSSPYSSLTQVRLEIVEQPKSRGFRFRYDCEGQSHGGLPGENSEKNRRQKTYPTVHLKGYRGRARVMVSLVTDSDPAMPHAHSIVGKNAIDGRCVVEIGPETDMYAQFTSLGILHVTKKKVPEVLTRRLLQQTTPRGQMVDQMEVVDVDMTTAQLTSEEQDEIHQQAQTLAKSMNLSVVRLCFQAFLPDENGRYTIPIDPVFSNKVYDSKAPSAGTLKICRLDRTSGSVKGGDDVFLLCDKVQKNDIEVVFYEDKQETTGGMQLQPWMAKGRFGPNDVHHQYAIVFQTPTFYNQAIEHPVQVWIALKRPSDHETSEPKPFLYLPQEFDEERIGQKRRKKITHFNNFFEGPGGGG

[7] = molecular target: GST-Hu-p50 (Homo sapiens, UniProt P19838 7-356)
GST-Hu-p50, sequence (P19838 7-356): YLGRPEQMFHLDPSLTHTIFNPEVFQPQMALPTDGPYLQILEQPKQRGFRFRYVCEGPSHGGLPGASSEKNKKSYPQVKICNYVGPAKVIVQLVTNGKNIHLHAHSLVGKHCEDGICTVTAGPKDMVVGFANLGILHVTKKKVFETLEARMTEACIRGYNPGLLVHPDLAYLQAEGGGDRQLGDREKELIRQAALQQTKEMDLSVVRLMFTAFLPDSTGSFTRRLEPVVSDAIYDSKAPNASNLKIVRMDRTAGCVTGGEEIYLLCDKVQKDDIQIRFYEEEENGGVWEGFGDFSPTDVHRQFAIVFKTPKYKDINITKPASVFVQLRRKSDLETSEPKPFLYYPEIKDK

| Sequence | binding signal [1] [z-score] | binding signal [2] [z-score] | binding signal [3] [z-score] | binding signal [4] [z-score] | binding signal [5] [z-score] | binding signal [6] [z-score] | binding signal [7] [z-score] |
| --- | --- | --- | --- | --- | --- | --- | --- |
| CCGATTAACATCAGGGAATCCCCTGATGTTAATCGGGTCTTGATTCGCTTGACGCTGCTG | 14.7 | 13.7 | 14.6 | 6.28 | 11 | 12.1 | 8.34 |
| CCGATTAACATCAGGACTTTCCCTGATGTTAATCGGGTCTTGATTCGCTTGACGCTGCTG | 6.5 | 10.2 | 6.68 | 1.87 | 7.98 | 10.5 | 5.32 |
| CCGATTAACATCAGGGGGATTTATGATGTTAATCGGGTCTTGATTCGCTTGACGCTGCTG | 8.91 | 9.22 | 10 | 6.7 | 8.87 | 7.3 | 7.42 |
| CCGATTAACATCAAGGTTCCCCCTGATGTTAATCGGGTCTTGATTCGCTTGACGCTGCTG | 8.03 | 6.89 | 7.86 | 9.24 | 5.67 | 5.62 | 5.92 |
| CCGATTAACATCAGGGGATTTACTGATGTTAATCGGGTCTTGATTCGCTTGACGCTGCTG | 8.92 | 9.25 | 10.4 | 3.45 | 10.5 | 7.83 | 7.61 |
| CCGATTAACATCACATGTTTCCCTGATGTTAATCGGGTCTTGATTCGCTTGACGCTGCTG | 2.33 | 3.31 | 4.21 | 4.5 | 1.48 | 4.01 | 1.17 |
| CCGATTAACATCAAGGTATTCCCTGATGTTAATCGGGTCTTGATTCGCTTGACGCTGCTG | 4.4 | 3.82 | 3.75 | 3.21 | 6.27 | 5.39 | 2.26 |
| CCGATTAACATCAAGGGAAGTCCTGATGTTAATCGGGTCTTGATTCGCTTGACGCTGCTG | 3.99 | 4.16 | 2.7 | 1.08 | 7.26 | 5.77 | 2.73 |
| CCGATTAACATCAATAACCCCCATGATGTTAATCGGGTCTTGATTCGCTTGACGCTGCTG | 5.5 | 4.47 | 4.38 | 2.27 | 5.69 | 4.84 | 5.31 |
| CCGATTAACATCACGGGAACACCTGATGTTAATCGGGTCTTGATTCGCTTGACGCTGCTG | 1.81 | 1.11 | 1.02 | 1.95 | 4.06 | 2.73 | 1.28 |
| CCGATTAACATCAAAGTCCCCCCTGATGTTAATCGGGTCTTGATTCGCTTGACGCTGCTG | 7.56 | 6.37 | 5.95 | 9.05 | 7.85 | 6.3 | 5.64 |
| CCGATTAACATCAGAAAAGCCCCTGATGTTAATCGGGTCTTGATTCGCTTGACGCTGCTG | 7.38 | 9.78 | 7.32 | 1.37 | 8.04 | 7.96 | 6.71 |
| CCGATTAACATCACGGGGAATCCTGATGTTAATCGGGTCTTGATTCGCTTGACGCTGCTG | 9.87 | 9.94 | 8.84 | 8.28 | 10 | 7.48 | 6.2 |
| CCGATTAACATCAAAAAAAACCCTGATGTTAATCGGGTCTTGATTCGCTTGACGCTGCTG | 5.46 | 6.25 | 6.4 | 1.62 | 7.4 | 7.35 | 5.56 |
| CCGATTAACATCAGAATTACCCCTGATGTTAATCGGGTCTTGATTCGCTTGACGCTGCTG | 4.43 | 5.36 | 5.04 | 5.87 | 2.94 | 5.49 | 4.69 |
| CCGATTAACATCAGGGAAACACATGATGTTAATCGGGTCTTGATTCGCTTGACGCTGCTG | 2.17 | 2.95 | 3.46 | 3.05 | 6.06 | 3.52 | 1.39 |
| CCGATTAACATCAGGCATCCCCATGATGTTAATCGGGTCTTGATTCGCTTGACGCTGCTG | 3.84 | 2.84 | 3.73 | 1.82 | 3.01 | 2.63 | 2.9 |
| CCGATTAACATCACAATATCCCCTGATGTTAATCGGGTCTTGATTCGCTTGACGCTGCTG | 7.16 | 6.58 | 7.91 | 4.15 | 5.03 | 4.96 | 4.67 |
| CCGATTAACATCACAATTTCCCCTGATGTTAATCGGGTCTTGATTCGCTTGACGCTGCTG | 8.29 | 9.4 | 12 | 8.61 | 5.96 | 6.69 | 6.74 |
| CCGATTAACATCACTTATCCCCCTGATGTTAATCGGGTCTTGATTCGCTTGACGCTGCTG | 4.81 | 3.72 | 4.72 | 6.68 | 2.71 | 3.72 | 4.19 |
| CCGATTAACATCAAGAAATCCCCTGATGTTAATCGGGTCTTGATTCGCTTGACGCTGCTG | 9.62 | 11.5 | 12.5 | 4.27 | 9.61 | 7.7 | 7.69 |
| CCGATTAACATCAAAAGAGTCCCTGATGTTAATCGGGTCTTGATTCGCTTGACGCTGCTG | 5.39 | 5.99 | 5.71 | 1.5 | 5.32 | 5.91 | 4.6 |
